Screening data from PubChem BioAssay.
TDP1 cell noCPT = qHTS for Inhibitors of human tyrosyl-DNA phosphodiesterase 1 (TDP1): qHTS in cells in absence of CPT. DT40 Tdp1-/- hTDP1 cells, no CPT, ATP luminescence, 48 h. Potency, µM (highest dose often 46.2 µM), without a hit: at the highest dose activity change, negative = growth inhibition, most hits filed as inhibitors. 15% of 420,000 active. AID 686978, 2013; further: on the % scale 0 is the no-effect control and ±100 the full control effect; nearly all actives have a fitted effect of over 55% in size
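A cellular qHTS used chicken DT40 cells lacking endogenous Tdp1 but carrying stably transfected human TDP1. Compounds were applied without camptothecin, and cell growth kinetics were judged by ATP-dependent luminescence after ≥48 hr.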
ATXN2 expr inh = Primary qHTS for Inhibitors of ATXN expression; HEK-293 ATXN2-luciferase reporter, luminescence, 24 h; Potency, µM (titrated, usually from 57 µM), without a hit: at the top dose activity change, negative = inhibition, hits mostly inhibitors; 0.72% of 360,000 active; further: on the % scale 0 is the no-effect control and ±100 the full control effect; nearly all actives have a fitted effect of over 55% in size
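ATXN2-luciferase reporter cells (luciferase flanked by upstream and downstream ATXN2 gene portions) were treated 24 h at 37 °C with compounds at up to 57 uM. SteadyGlo luminescence gave expression; GF-AFC fluorescence gave viability.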
HepG2 tox = qHTS for Inhibitors of TGF-b: Cytotox Counterscreen; HepG2 CAGA-GFP viability, ATP luminescence, 18 h; Potency, µM (highest dose often 46.1 µM), for inactives: top-dose activity change, negative = cytotoxicity, hits mostly cytotoxic; 0.76% of 410,000 active; AID 588856, 2011
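HepG2 CAGA-GFP cells (1000/well, DMEM with 1% FBS) received compound, then TGF-beta at 500 pg/mL final, and were incubated 18 hours at 37 degrees C. Viability was read by CellTiter-Glo luminescence. Media-only wells were set as complete cell-killing and DMSO as no toxicity.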
TGFb inhibitor = qHTS for Inhibitors of TGF-b; HepG2 CAGA-GFP TGF-b/SMAD3 reporter, GFP fluorescence, 18 h; TGF-beta stimulated, 500 pg/mL final; Potency, µM (highest dose often 46.1 µM), for inactives: at the highest dose activity, negative = inhibition, hits mostly inhibitors; 1.2% of 410,000 active; further: on the % scale 0 is the no-effect control and ±100 the full control effect; nearly all actives have a fitted effect of over 65% in size
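HEPG2 CAGA-GFP reporter cells (1000/well, DMEM with 1% FBS) received compounds, then recombinant TGF-beta at 500 pg/mL final for 18 hours at 37 degrees C. Per-cell GFP summed per well was normalised to unstimulated and stimulated DMSO controls before curve fitting.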
DT40 TDP1 CPT = qHTS for Inhibitors of human tyrosyl-DNA phosphodiesterase 1 (TDP1): qHTS in cells in presence of CPT. chicken DT40 Tdp1-/-;hTDP1 cells + 20 nM CPT, ATP luminescence, 48 h. Potency, µM (highest dose often 46.2 µM), for the others: at the top dose activity change, negative = growth inhibition, actives largely listed as inhibitors. 12% of 420,000 active. AID 686979, 2013; further: on the % scale 0 is the no-effect control and ±100 the full control effect; nearly all actives have a fitted effect of over 55% in size
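Chicken DT40 Tdp1-/- cells complemented with human TDP1, 400 cells/well, exposed to compounds plus 20 nM camptothecin for at least 48 h at 37 C; viability read as ATP content by CellTiter-Glo luminescence.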
S2 tox = Viability Counterscreen for Primary qHTS for Inhibitors of ATXN expression; AID 651635, 2014; 0.49% of 400,000 active; Potency, µM (series often up to 56.7 µM), actives largely listed as cytotoxic; S2 cells (HEK-293 line with an ATXN2-luciferase reporter) viability, CellTiter-Fluor protease fluorescence, 24 h; further: nearly all actives have a fitted effect of over 40% in size
The depositor's hits bear a star; i = inactive; ? = inconclusive; nt = no result shown; [ ] = another dose, or the depositor's remark. Compounds with a hit are over-represented: about 17% of the library has one in this group of screens. The call rests on the fitted dose curve; in most records, active means well fitted curve in the direction sought with a large enough effect; inconclusive means small, poorly fitted or top-dose-only effect, or another doubt; inactive means no such curve, though single readings can be large; an effect the other way counts as inactive or inconclusive. Potency means the concentration at half of the fitted maximal effect.

SMILES	TDP1 cell noCPT	ATXN2 expr inh	HepG2 tox	TGFb inhibitor	DT40 TDP1 CPT	S2 tox
COc1ccccc1N1CCN(C(=O)CCS(=O)(=O)c2ccc3c(c2)oc(=O)n3C)CC1	26.5%	9.9%	5.3%	9.4%	-10.3%	i
c1ccc([C@H]2CNCCN2CCc2cccc3ccccc23)cc1	20.6µM*	0.0%	-77.2%	?	?	?
Oc1ccc(/C=N/NC(=S)Nc2cccnc2)cc1O	-4.6%	4.6%	-25.9%	-1.0%	17.2%	i
COc1ccc(-c2coc3c(C(=O)NCc4ccc(C(F)(F)F)cc4)cccc23)c(C)c1	-94.1%	-5.9%	-32.2%	-13.7%	?	?
COc1ccc(OC)c(N(CC(=O)Nc2cccc3ccccc23)S(C)(=O)=O)c1	-4.4%	-1.4%	0.2%	11.7%	-1.7%	?
Cc1ccc(C(C)NC(=O)c2c(-c3ccccc3)noc2C)cc1C (stereo not given)	?	-15.5%	-18.3%	-6.3%	?	i
CC1(C)CC(=O)C(C=NCCN2CCOCC2)=C(O)C1	-25.5%	-12.5%	-41.8%	-17.3%	-24.3%	i
O=c1c(S(=O)(=O)c2ccccc2)cn(Cc2ccccc2)c2cc(N3CCCC3)c(F)cc12	0.1%	nt	3.0%	1.3%	-5.0%	nt
Cc1ccc(NC(=O)CNc2ccc(OC(C)C)cc2)cc1	23.1µM*	22.0%	4.9%	-9.5%	?	i
CN(Cc1ccccc1)c1ccc(C(CC(N)=O)NC(=O)c2ccccc2)cc1[N+](=O)[O-] (stereo not given)	16.4µM*	?	-12.9%	-15.9%	23.1µM*	?
CCOC(=O)c1scc(-c2ccccc2)c1S(=O)(=O)Nc1cc(OC)cc(OC)c1	?	-10.6%	-7.0%	?	?	?
Cc1ccccc1CNC(=O)c1ccc(CSc2nc3cccnc3n2Cc2ccccc2)cc1	13µM*	-18.7%	-34.4%	-14.0%	?	?
CC(C)(CNC(=O)c1cnn(-c2nccc(-c3cc4ccccc4o3)n2)c1C1CC1)N1CCOCC1	-3.8%	nt	nt	nt	-8.1%[9.04 µM]	i
COc1ccc(CNC(=O)C(=O)NCCC2CCCCN2S(=O)(=O)c2cccs2)cc1 (stereo not given)	?	-2.5%	-14.1%	-15.9%	?	i
O=c1[nH]cnc(O)c1C1C=CC=CC=C1	?	-7.4%	-19.6%	30.0%	-28.5%	i
Oc1c(C(c2ccccc2)N2CCCCC2)ccc2ccccc12 (stereo not given)	?	nt	-69.7%	-1.1%	18.4µM*	i
CC1=C(C(=O)OC2CCCC2)C(c2ccccc2Cl)CC(=O)N1 (stereo not given)	13µM*	nt	-28.3%	-68.0%	16.4µM*	nt
CCOc1ccc(CNS(=O)(=O)c2c(C(=O)N3CCCC3)c(C)n(C)c2C)cc1OC	26.7%	5.1%	-0.4%	-5.8%	2.1%	i
O=C(CSc1ccc(Cl)cc1Cl)N1CCC(c2nc3ccccc3s2)CC1	?	-15.6%	-41.3%	?	-17.4%	i
CCn1ccc(C(=O)Nc2c(C)nn(Cc3c(F)c(F)c(F)c(F)c3F)c2C)n1	16.4µM*	-4.2%	5.6%	-3.2%	?	i
OC(c1ccccc1)(c1nc(-c2ccccc2)cs1)C(F)(F)F (stereo not given)	20.6µM*	0.0%	-108.8%	?	18.4µM*	?
COc1ccc(Cc2nnc(N/N=C/c3ccc(O)cc3)[nH]c2=O)cc1OC	0.651µM*	1.58µM*	-5.8%	?	1.03µM*	?
CCOC(=O)Cn1cc(/C=C(\C#N)C(=O)N2CCOCC2)c2ccccc21	-10.8%	17.0%	4.3%	0.2%	0.5%	i
COCCCNC(=S)Nc1ccc(CC(=O)O)cc1	-24.9%	-3.9%	-1.8%	0.6%	-7.6%	i
Cc1ccc(NC(=S)NNc2ncc(C(F)(F)F)cc2Cl)cc1	?	16.8µM*	-40.5%	?	?	i
SMILES	TDP1 cell noCPT	ATXN2 expr inh	HepG2 tox	TGFb inhibitor	DT40 TDP1 CPT	S2 tox
NC1=NC(=Nc2ccc(S(N)(=O)=O)cc2)c2ccccc21	-6.6%	-8.0%	-2.3%	-4.0%	-17.8%	i
CC(OC(=O)CN1C(=O)c2ccccc2C1=O)C(=O)NC1CCCCC1C (stereo not given)	-0.5%	-0.5%	-44.4%	-0.7%	8.6%	i
CCOc1ccc(S(=O)(=O)N2CCN(C(=O)c3cc(C4CC4)nn3-c3ccccc3)CC2)cc1	18.4µM*	7.3%	14.5%	-18.8%	20.6µM*	i
CCOC(=O)c1cc(-c2ccccc2)n(CC(=O)NC(C)c2ccccc2)c1C (stereo not given)	9.2µM*	nt	-18.5%	0.0%	18.4µM*	nt
COc1cccc(C(C)(O)c2nc(/C=C/c3ccccc3)cs2)c1 (stereo not given)	18.4µM*	-2.2%	-24.2%	14.1µM*	?	i
Cc1ccc(-n2ncc(C(=O)NCCc3c[nH]c4ccccc34)c2C2CCN(C(=O)OC(C)(C)C)CC2)cc1C	?	-35.2%	-24.1%	?	16.4µM*	i
CCCn1c2ccc(C)cc2c2n[nH]c(=S)nc21	14.6µM*	-16.8%	-5.0%	-2.5%	?	i
CC(=O)c1ccc(S(=O)(=O)N2CCC(c3nc4ccccc4[nH]3)CC2)cc1	?	-3.4%	-5.0%	-4.2%	?	i
COc1ccccc1-c1cc(C(F)(F)F)nc(N2CCCC2)n1	?	3.6%	-13.8%	-21.4%	-13.9%	i
O=C(Nc1ccccn1)c1cc(-c2cccnc2)nc2ccc(Br)cc12	?	?	-17.7%	0.0%	?	?
CC(=O)N(CCc1ccccc1)c1ccc2c(c1)C1CC2CCN1C(=O)OCc1ccccc1 (stereo not given)	6.51µM*	?	-68.5%	?	8.2µM*	?
CCCCCCCCCCCC(=O)NC(C(=O)OCC)C(O)c1cccc([N+](=O)[O-])c1 (stereo not given)	23.1µM*	-19.5%	-72.1%	?	16.4µM*	i
C[C@@H](NC(=O)c1[nH]cnc1C(=O)Nc1ccon1)c1ccccc1	?	-20.9%	-22.9%	-24.9%	16.4µM*	i
CC(=O)NNc1cc(C)nc(NS(=O)(=O)c2ccc(C)cc2)n1	-1.7%	-6.8%	-13.6%	3.0%	35.8%	i
Cc1ccccc1OCCNc1cc(N2CC(C)NC(C)C2)ccc1[N+](=O)[O-] (stereo not given)	?	?	-116.5%	?	14.6µM*	23.8µM*
